# A selection: hits, their analogues and other compounds. The true share with any hit is near 5.2%.
# CendR NRP1 mod: modulators of CendR peptide binding to NRP-1, primary screen, biochemical, fluorescence polarization, uHTS; Neuropilin-1 (Homo sapiens), O14786; FAM-RPARPAR peptide binding to NRP-1; inhibition, % at 25 µM; hit rate 0.85% among 360,000; AID 602438, 2012;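 active = inhibition or corrected inhibition above about 18%, plus a signal ratio from 0.5 to 1.5, limit read from the data, passing the limit was not always enough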
# APOBEC3G inh: APOBEC3G DNA deaminase inhibitors, primary screen, biochemical, fluorescence, single-stranded DNA substrate, uHTS; DNA dC->dU-editing enzyme APOBEC-3G (Homo sapiens), Q9HC16; recombinant A3G, ssDNA deamination FAM/TAMRA fluorescence; inhibition, % at 20 µM; hit rate 0.28% among 330,000;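 active = inhibition of at least 40% at 20 µM, with no more than 30% in the related APOBEC3A deaminase screen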;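 note: plate controls were DMSO wells with A3G for no effect and wells lacking A3G enzyme for full effect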
# Target sequence (Q9HC16 whole entry, looked up): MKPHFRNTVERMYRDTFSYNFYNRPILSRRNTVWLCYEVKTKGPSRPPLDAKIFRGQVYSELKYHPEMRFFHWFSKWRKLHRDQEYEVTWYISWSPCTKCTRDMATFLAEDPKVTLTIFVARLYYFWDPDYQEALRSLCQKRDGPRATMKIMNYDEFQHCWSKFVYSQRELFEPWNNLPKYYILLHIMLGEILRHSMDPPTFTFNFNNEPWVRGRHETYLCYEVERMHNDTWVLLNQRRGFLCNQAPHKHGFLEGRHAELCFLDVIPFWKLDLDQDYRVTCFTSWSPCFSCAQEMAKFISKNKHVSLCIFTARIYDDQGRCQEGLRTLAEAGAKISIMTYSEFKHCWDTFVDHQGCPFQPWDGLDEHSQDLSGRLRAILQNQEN
# M18AAP inhibitor: PfM18AAP inhibitors, malaria aminopeptidase, primary screen, biochemical, QFRET, recombinant enzyme | M18 aspartyl aminopeptidase (Plasmodium falciparum 3D7) | AID 1822, 2009 | inhibition, % at 7.35 µM | H-Glu-NHMec fluorogenic cleavage | hit rate 1.2% among 290,000;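 active = inhibition above the campaign mean inhibition over all tested compounds plus 3 SD, cut at about 28% in these data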;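 note: 0% = plate median of test compound wells and 100% = 2 mM ZnCl2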
# ALR H2O2 inh: inhibitors of human ALR sulfhydryl oxidase, primary screen, biochemical, H2O2 detection, HRP-luminol luminescence, single point; hit rate 3.8% among 290,000; purified ALR, DTT oxidation; FAD-linked sulfhydryl oxidase ALR (Homo sapiens), P55789; inhibition, % (no concentration beside the values);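 active = mean replicate inhibition above about 79%, with every replicate also reaching it, limit read from the data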
# A3A deaminase: APOBEC3A ssDNA deaminase inhibitors, primary screen, selectivity assay for APOBEC3G inhibitor project, biochemical, FAM/TAMRA oligo cleavage fluorescence. hit rate 0.41% among 330,000. inhibition, % at 20 µM. recombinant A3A, FAM/TAMRA ssDNA deamination fluorescence. AID 493011, 2011;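 active = at least 40% inhibition at 20 µM here, with at most 30% in a related deaminase screen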;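 note: plate controls were A3A with DMSO for no effect and wells lacking A3A enzyme for full effect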
# Target sequence (P31941 whole entry, looked up): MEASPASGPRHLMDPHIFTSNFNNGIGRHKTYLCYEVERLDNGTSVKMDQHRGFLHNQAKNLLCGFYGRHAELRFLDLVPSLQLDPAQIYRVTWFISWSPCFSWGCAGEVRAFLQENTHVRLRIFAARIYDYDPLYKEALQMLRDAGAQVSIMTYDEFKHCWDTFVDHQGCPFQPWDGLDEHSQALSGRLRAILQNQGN
# Yeast superoxide: reduction of superoxide in aged yeast, primary screen, HTS; S. cerevisiae aged cells, superoxide DHE fluorescence; hits give low values; superoxide response (% of plate mean), % at 10 µM; hit rate 0.18% among 330,000; AID 2690, 2010;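 active = superoxide response under a set limit, about three screen SD below normal, cut at about 65% in these data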;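 note: yeast aged for seven days with compound at 30 °C before DHE staining; 100% = average MFI of all compound-treated wells on the plate with controls excluded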
# Active calls of the source: *; ? = inconclusive; · = not tested or not shown.
SMILES,CendR NRP1 mod,APOBEC3G inh,M18AAP inhibitor,ALR H2O2 inh,A3A deaminase,Yeast superoxide
Cc1ccccc1OCC(=O)Nc1ccccc1C(=O)N1CCCCC1,3,-9,1,86*,-8,103
COc1cccc(C(=O)Nc2ccccc2N2CCCC2)c1,5,3,-1,98*,1,71
COc1ccc(OCC(=O)O/N=C(\N)Cc2ccc(Cl)cc2Cl)cc1,46*,-4,4,-3,1,95
COc1ccc(CCNC(=O)c2ccccc2N(C)S(=O)(=O)c2ccccc2)cc1,3,-2,-5,·,1,99
CCOC1=C2[C@@H](CN(S(=O)(=O)c3ccccc3C)[C@H]2c2ccc(Cl)cc2)[C@H]2C(=O)N(C3CCCCC3)C(=O)[C@H]2C1,13,·,·,·,·,·
CC(=O)Nc1cccc(NC(=O)CSc2ccc(-c3ccccn3)nn2)c1,-2,-3,16,-16,-1,115
COc1cc(/C=C2\SC(=S)N(NC(=O)c3ccc(O)cc3)C2=O)ccc1O,-206,-8,9,99*,-4,109
CCN(Cc1ccc(OC)c(F)c1)C(=O)CCl,-3,-12,-6,97*,-1,96
O=C(NCC1CCCO1)c1ccc2c(c1)N(Cc1ccccc1)CCS2 (stereo not drawn),-1,-5,10,99*,-6,91
CCCCN1C(=O)C(CC(=O)NC2CC2)CC(C(=O)N(C(C)C)C(C)C)=C1C (stereo not drawn),0,·,·,·,·,·
Cc1cccc(NC(=O)Nc2cnccn2)c1C,20*,-3,-5,6,0,101
COc1ccc(-c2nc(CS(=O)(=O)CC(=O)NCCCN3CCOCC3)c(C)o2)cc1,6,0,-2,-1,-2,89
O=C(O)c1cccc(Nc2c3ccccc3nc3ccccc23)c1,-4,-2,5,-3,-9,98
CCCCCc1c2c(cc(O)c1C(=O)O)OC(=O)c1c(cc(OC)cc1C(=O)CCCC)O2,-93,-8,-2,98*,26,89
O=C(Nc1ccc(F)cc1)c1cnc(-c2ccccc2)nc1-c1ccccc1,2,-7,-1,-1,0,115
O=C(Nc1ccccc1C(=O)Nc1ccccn1)c1ccccc1F,-5,-5,-1,2,-1,106
Cc1cccc(C(=O)OC2CCN(C)CC2)c1,0,0,0,-7,2,94
COc1ccc(NC2CCCN(Cc3cccc4cnccc34)C2)cc1 (stereo not drawn),1,-9,12,·,-6,106
Cc1ccc(-c2nc(C#N)c(NCCN3CCCCC3)o2)cc1,-13,-14,-3,92*,-3,98
COc1ccc(Br)cc1C(=O)Nc1ccc(O)cc1,5,-7,0,99*,-9,107
CCn1c(SCC(=O)Nc2cccc(C(C)=O)c2)nnc1C(C)C,-8,-3,12,99*,0,152
OCCN1CCN(C(=S)c2ccc(Br)cc2)CC1,-6,4,30*,-3,2,89
Cn1c(/C=C/c2cccc([N+](=O)[O-])c2)c([N+](=O)[O-])c(=O)n(C)c1=O,-8,-3,24,98*,-4,93
CC(=O)Nc1ccc(N2C(=O)CC(Sc3nc4ccccc4s3)C2=O)cc1 (stereo not drawn),-1,-1,-40,?,-3,93
COc1ccc(NC(=O)c2cc3cc(OC)ccc3oc2=O)cc1,-8,0,·,-2,6,110
SMILES,CendR NRP1 mod,APOBEC3G inh,M18AAP inhibitor,ALR H2O2 inh,A3A deaminase,Yeast superoxide
O=C(COc1ccc(Cl)cc1Cl)NC1CC1,-8,·,·,·,·,·
Oc1ccc(/C=N/Nc2ncnc3nc[nH]c23)cc1,-7,-5,3,·,4,98
O=S(=O)(Nc1nc2ccccc2nc1Nc1ccc2c(c1)OCCO2)c1cccs1,-141,1,2,24,2,85
Cn1cnnc1Sc1nc2ccccc2nc1NS(=O)(=O)c1ccccc1,-5,7,0,8,-1,108
CC(C)COP(=O)(OCC(C)C)C(Nc1ccccc1)c1ccc2c(c1)OCO2 (stereo not drawn),11,-9,2,-7,-2,96
CCOC(=O)CC(NC(=O)c1cccc2c1C(=O)N(Cc1cccnc1)C2)c1ccc(OC(C)C)cc1 (stereo not drawn),-3,2,-3,-6,2,75
C=CCn1c(CCC(O)COCCCCC)n[nH]c1=S (stereo not drawn),7,9,7,96*,-5,106
CCC(=O)Nc1nc2ccc(S(C)(=O)=O)cc2s1,8,2,-15,-3,0,102
Cc1ccc(CN2CCN(/N=C/c3ccc(C(F)(F)F)cc3)CC2)cc1,-8,-4,-4,-23,-1,88
CCOc1ccccc1-c1ccc(C(=O)NCc2ccccc2)o1,27*,9,-2,0,3,109
Cc1ccc(NS(=O)(=O)Cc2ccccc2)nc1,26*,-5,1,-17,-2,88
COc1ccc(N2CCN(C(=O)CSc3ncn[nH]3)CC2)cc1,0,-4,·,99*,-1,100
COc1cccc(N2CCN(c3ccc4nnc(CCC(=O)Nc5ccc(F)cc5)n4n3)CC2)c1,3,5,-1,80*,-4,113
O=C(O)c1cc(N/N=C/c2ccc3c(c2)OCCO3)ccc1Cl,-6,·,5,93*,·,88
O=C(CSc1nc2[nH]ncc2c(=O)n1-c1ccccc1)NCCc1ccccc1,-3,-6,15,-9,-1,98
CC(C)c1ccc(C2OCC(C)([N+](=O)[O-])CO2)cc1 (stereo not drawn),12,·,·,·,·,·
CC(NC(=O)CN1CCN(c2cccc(Cl)c2)CC1)c1ccccc1 (stereo not drawn),-3,1,1,10,-2,97
Cc1ccccc1NC(=O)CCC(=O)OCC(=O)c1ccc(-c2ccccc2)cc1,27*,-4,10,·,-2,107
COc1c(Cl)cc(C(=O)Nc2ccccc2-c2ccccc2)cc1Cl,-7,0,-7,0,-5,103
CCCCC[C@@H](C)N1C[C@H](COCc2ccccc2)Oc2cc(N3CC[C@H](O)C3)ccc2S1(=O)=O,20*,·,·,·,·,·
CC(=O)Nc1ccc(S(=O)(=O)Nc2nc3ccccc3nc2Nc2cccc(O)c2)cc1,-8,-6,-9,82*,-6,90
